Growth inhibition data for 39 molecules are collected here from PubChem BioAssay (NCI).

The structures appear in SMILES notation. The panel holds about 79,000 compounds, 15% with a hit somewhere; the sample as a whole holds those more often. Unmarked numbers belong to inactive results. Calls of active or inactive are those of the source. Rule as the data show it: active = growth inhibition above about 70%; inactive = the rest.

The nature of the first test: NCI Yeast Anticancer Drug Screen. Data for the rad50EPP+ strain (AID 151).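 Also: 0% = growth of vehicle-treated control cultures.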 The note with it: S. cerevisiae rad50 mutant strain, at 1.2 µM, active compounds read high. A digest of the protocol: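 Exposing the rad50EPP+ strain to each compound, growth was compared with vehicle-only cultures to give inhibition.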
As for `CS(=O)(=O)SCc1ccc([N+](=O)[O-])cc1`, the growth inhibition is 8%.

As for `Cc1csc(=S)n1OC(=O)NC1CCCCC1`, the growth inhibition was -23%.

As for `CCOc1ccc(NC(=O)C2=C(C)NC(C)=C(C(=O)Nc3ccc(OCC)cc3)C2c2cccc([N+](=O)[O-])c2)cc1`, the growth inhibition was -1%.

Turning to `CC(C)(C)N=C(NO)c1ccccc1`, the growth inhibition was 0%.

In the case of `CCCCC/C(=C(\C#N)C(=O)OCC)c1ccccc1`, the growth inhibition was 3%.

As for `O=C(NCCCl)Sc1ccc(Cl)cc1`, the growth inhibition is 3%.

Regarding `O=C1Nc2ccc(Br)cc2C1=Nc1ccc2c(c1)OCO2`, the growth inhibition was -34%.

For `CCC(C)OC(=O)Nc1ccc(C)c(NC(=O)OC(C)CC)c1` (stereo not drawn), the growth inhibition is -2%.

In the case of `O=C(O)c1cc2ccc(Cl)cc2c(O)c1C1=CCCCC1`, the growth inhibition is 8%.

Take `CN(C)Cc1cc(N=Nc2ccc(Cl)cc2)ccc1OC(=O)c1ccccc1`: the growth inhibition is 4%.

`CN1CCN(C(=O)/C=C/C(=O)c2ccccc2)CC1`: the growth inhibition was 4%.

Take `CCCC/C=C/C(C)(C(=O)OCC)C(=O)OCC`: the growth inhibition was -3%.

Regarding `Cc1nc(-c2cc3cc([N+](=O)[O-])ccc3oc2=O)cs1`, the growth inhibition is -7%.

For the molecule `Cc1nc2ccccc2nc1NNc1ccccc1`, the growth inhibition is -9%.

As for `CN(C)[C@@H]1C(=O)C(C(N)=O)=C(O)[C@@]2(O)C(=O)C3=C(O)c4c(O)cccc4C[C@H]3C[C@@H]12`, the growth inhibition is -9%.

Turning to `COc1ccc(NC(=O)CC2SC(=Nc3ccccc3C)NC2=O)c([N+](=O)[O-])c1` (stereo not drawn), the growth inhibition was -2%.

On to `COc1cc(O)c2c(c1O)C(=O)c1cc(C)ncc1C2=O`, for which the growth inhibition is 8%.

On to `CSc1nnc(SC)nn1`, for which the growth inhibition is 6%.

Consider `COc1cc(/C=C2\CCC/C(=C\c3ccc(O)c(OC)c3)C2=O)ccc1O`, for which the growth inhibition was 0%.

In the case of `CN(C)CCNC(=O)c1cccc2cc([N+](=O)[O-])ccc12`, the growth inhibition is 5%.

For the molecule `CCC(C)(C)c1ccc(Oc2cccc(C(=O)O)c2)cc1`, the growth inhibition is 8%.

For the molecule `CCCCCCSc1ncnc2[nH]ncc12`, the growth inhibition is -2%.

As to `CC(=O)Nc1ccc(/C=C/[N+](=O)[O-])cc1`, the growth inhibition is 22%.

`CCOC(=O)c1[nH]n(-c2ccccc2)c(=O)c1C=NC(=S)C(N)=S`: the growth inhibition is -3%.

For `CCCC(O)C1CC(C(C)C)CCC1C` (stereo not drawn), the growth inhibition was -3%.

In the case of `O=[n+]1c2ccccc2n([O-])c2cc(Br)ccc21`, the growth inhibition was 96% (active).

`CN(C)CCNC(=O)c1cccc2c1Oc1c(cccc1[N+](=O)[O-])O2`: the growth inhibition is 0%.

Take `Nc1ncc(-c2ccc(Br)cc2)s1`: the growth inhibition is 19%.

Regarding `Cc1cc2cc3cc(C)c(N)cc3nc2cc1N`, the growth inhibition is -10%.

For `CC12C(=O)OC(=O)C(c3ccccc31)c1ccccc12`, the growth inhibition is -11%.

For the molecule `c1ccc2c(OCC3CO3)cccc2c1` (stereo not drawn), the growth inhibition was 9%.

On to `CCOC(=N)c1ccc(O)c(OC)c1`, for which the growth inhibition was -3%.

For the molecule `Nc1cc(N)c(N=Nc2cccc3c(S(=O)(=O)O)cccc23)cc1N=Nc1cc([N+](=O)[O-])ccc1O`, the growth inhibition is -11%.

In the case of `COC(=O)Oc1cc(Cl)c(Cl)cc1Cl`, the growth inhibition is -1%.

On to `O=C(O)C1CC(c2ccccc2)=NN1c1ccccc1` (stereo not drawn), for which the growth inhibition was -17%.

For `COc1cc([C@@H]2c3cc4c(cc3[C@@H](Nc3ccc(NC(=O)c5cc([N+](=O)[O-])cn5C)cc3)[C@H]3COC(=O)[C@H]23)OCO4)cc(OC)c1O`, the growth inhibition is 4%.

For the molecule `O=C(O)c1ccccc1/C=N/N=C1c2ccccc2-c2ccccc21`, the growth inhibition was -4%.

Consider `O=C1CC(=O)c2ccccc21`, for which the growth inhibition was -3%.

In the case of `Nc1ncnc2c1ncn2C1OC(CO)CC1O` (stereo not drawn), the growth inhibition was -16%.

The test is the same for the next values; noted with them: S. cerevisiae rad50 mutant strain, at 3.7 µM, active compounds read high.
Consider `CS(=O)(=O)SCc1ccc([N+](=O)[O-])cc1`, for which the growth inhibition is 57%.

`Cc1csc(=S)n1OC(=O)NC1CCCCC1`: the growth inhibition is 99% (active).

Take `CCOc1ccc(NC(=O)C2=C(C)NC(C)=C(C(=O)Nc3ccc(OCC)cc3)C2c2cccc([N+](=O)[O-])c2)cc1`: the growth inhibition is -1%.

For `CC(C)(C)N=C(NO)c1ccccc1`, the growth inhibition is 3%.

As to `CCCCC/C(=C(\C#N)C(=O)OCC)c1ccccc1`, the growth inhibition is 3%.

Consider `O=C(NCCCl)Sc1ccc(Cl)cc1`, for which the growth inhibition is 7%.

As for `O=C1Nc2ccc(Br)cc2C1=Nc1ccc2c(c1)OCO2`, the growth inhibition is -37%.

With `CCC(C)OC(=O)Nc1ccc(C)c(NC(=O)OC(C)CC)c1` (stereo not drawn), the growth inhibition is -5%.

On to `O=C(O)c1cc2ccc(Cl)cc2c(O)c1C1=CCCCC1`, for which the growth inhibition was 8%.

On to `CN(C)Cc1cc(N=Nc2ccc(Cl)cc2)ccc1OC(=O)c1ccccc1`, for which the growth inhibition was 7%.

In the case of `CN1CCN(C(=O)/C=C/C(=O)c2ccccc2)CC1`, the growth inhibition is 13%.

Consider `CCCC/C=C/C(C)(C(=O)OCC)C(=O)OCC`, for which the growth inhibition is 0%.

As for `Cc1nc(-c2cc3cc([N+](=O)[O-])ccc3oc2=O)cs1`, the growth inhibition is 26%.

Turning to `Cc1nc2ccccc2nc1NNc1ccccc1`, the growth inhibition was -5%.

As for `CN(C)[C@@H]1C(=O)C(C(N)=O)=C(O)[C@@]2(O)C(=O)C3=C(O)c4c(O)cccc4C[C@H]3C[C@@H]12`, the growth inhibition was -8%.

As for `COc1ccc(NC(=O)CC2SC(=Nc3ccccc3C)NC2=O)c([N+](=O)[O-])c1` (stereo not drawn), the growth inhibition is -2%.

Take `COc1cc(O)c2c(c1O)C(=O)c1cc(C)ncc1C2=O`: the growth inhibition is 20%.

With `CSc1nnc(SC)nn1`, the growth inhibition is 4%.

Turning to `COc1cc(/C=C2\CCC/C(=C\c3ccc(O)c(OC)c3)C2=O)ccc1O`, the growth inhibition is -2%.

As to `CN(C)CCNC(=O)c1cccc2cc([N+](=O)[O-])ccc12`, the growth inhibition is 21%.

In the case of `CCC(C)(C)c1ccc(Oc2cccc(C(=O)O)c2)cc1`, the growth inhibition is 18%.

`CCCCCCSc1ncnc2[nH]ncc12`: the growth inhibition was 2%.

As to `CC(=O)Nc1ccc(/C=C/[N+](=O)[O-])cc1`, the growth inhibition was 42%.

As to `CCOC(=O)c1[nH]n(-c2ccccc2)c(=O)c1C=NC(=S)C(N)=S`, the growth inhibition was -23%.

On to `CCCC(O)C1CC(C(C)C)CCC1C` (stereo not drawn), for which the growth inhibition is -2%.

On to `O=[n+]1c2ccccc2n([O-])c2cc(Br)ccc21`, for which the growth inhibition is 98% (active).

Turning to `CN(C)CCNC(=O)c1cccc2c1Oc1c(cccc1[N+](=O)[O-])O2`, the growth inhibition was 9%.

For `Nc1ncc(-c2ccc(Br)cc2)s1`, the growth inhibition is 29%.

For the molecule `Cc1cc2cc3cc(C)c(N)cc3nc2cc1N`, the growth inhibition was 20%.

Consider `CC12C(=O)OC(=O)C(c3ccccc31)c1ccccc12`, for which the growth inhibition is -25%.

For the molecule `c1ccc2c(OCC3CO3)cccc2c1` (stereo not drawn), the growth inhibition was 30%.

On to `CCOC(=N)c1ccc(O)c(OC)c1`, for which the growth inhibition was -4%.

In the case of `Nc1cc(N)c(N=Nc2cccc3c(S(=O)(=O)O)cccc23)cc1N=Nc1cc([N+](=O)[O-])ccc1O`, the growth inhibition is 3%.

As to `COC(=O)Oc1cc(Cl)c(Cl)cc1Cl`, the growth inhibition was 0%.

`O=C(O)C1CC(c2ccccc2)=NN1c1ccccc1` (stereo not drawn): the growth inhibition was -17%.

Turning to `COc1cc([C@@H]2c3cc4c(cc3[C@@H](Nc3ccc(NC(=O)c5cc([N+](=O)[O-])cn5C)cc3)[C@H]3COC(=O)[C@H]23)OCO4)cc(OC)c1O`, the growth inhibition was 10%.

Turning to `O=C(O)c1ccccc1/C=N/N=C1c2ccccc2-c2ccccc21`, the growth inhibition is 3%.

As to `O=C1CC(=O)c2ccccc21`, the growth inhibition was -1%.

As for `Nc1ncnc2c1ncn2C1OC(CO)CC1O` (stereo not drawn), the growth inhibition was -12%.
